The sample as a whole holds a higher share of hits than the screen did.
Methyltransferases – Primary Screen for Target Class Profiling of Small Molecule Inhibitors of Methyltransferases | purified enzyme, MTase-Glo SAH luminescence; hits give low values | calls only at 40 µM | 25,000 compounds, 3.9% hits | AID 1745853, 2022; call rule not given here
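Each enzyme was reacted with SAM and its substrate, with compounds tested once at 40 uM; SAH formed was read by MTase-Glo luminescence.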
Calls only; 0 = inactive; + = active, no number; ! = not active in a repeat.

SMILES	Methyltransferases
CCCn1c(=O)c2ccc(C(=O)NC(C)CC)cc2n2c(=O)n(Cc3cc(C)ccc3C)nc12 (configuration not stated)	0
COc1cc(C(=O)N2CCC(N3CCN(C)CC3)CC2)ccc1Nc1ncc2c(n1)N(C)c1ccccc1C(=O)N2C	0
CCCN1C(=O)c2c(C(=O)NCc3ccc(OC)cc3OC)ncn2CC1(C)C(=O)NCc1ccc(F)cc1 (configuration not stated)	0
CC(C)OCCCn1c(=O)c2ccccc2n2c(CCC(=O)NCCc3ccccc3)nnc12	0
CC(C)c1nc(-c2ccc(NC(=O)Nc3cccc(C(F)(F)F)c3)c3ccccc23)c2c(N)nccn12	+
COC(=O)C1=CO[C@@H](O[C@@H]2O[C@H](CO[C@@H]3O[C@H](COC(=O)/C=C/c4ccc(O)cc4)[C@@H](O)[C@H](O)[C@H]3O)[C@@H](O)[C@H](O)[C@H]2O)[C@@H]2C(CO)=CC[C@H]12	0
CC1(C(=O)NC2CCCCCC2)Cn2c(cc3sccc32)C(=O)N1C1CCCC1 (configuration not stated)	0
Cc1cccc(NC(=O)N2CCn3cccc3C2Cc2ccccc2)c1C (configuration not stated)	0
CN(Cc1ccc(C(=O)O)cc1)c1ccc(OCc2c(-c3c(Cl)cccc3Cl)noc2C2CC2)nc1C(F)(F)F	+
CCC(CC)C(c1ccc(Nc2nc3ccccc3s2)cc1)n1cncn1 (configuration not stated)	+
CN1C(=O)c2cc(C(=O)N3CCN(Cc4ccccc4)CC3)nn2CC1(C)C(=O)NC1CCCCC1 (configuration not stated)	0
CCC(=O)Nc1cccc(Oc2nc(Nc3ccc(N4CCN(C)CC4)cc3OC)ncc2Cl)c1	0
COc1cccc(-c2ccc(NC(=O)C3CCCN3C(=O)CNC(C)=O)cc2)c1 (configuration not stated)	0
COc1ccc(CNC(=O)CNC(=O)C2(C)Cn3c(cc4ccccc43)C(=O)N2C)cc1 (configuration not stated)	0
CCN(CC)C(=O)c1ccc(Nc2nc(OCC3CCCCC3)c3[nH]cnc3n2)cc1	+
C=Cc1ccc(Cn2nc3n(CCC)c(=O)c4ccc(C(=O)NC5CCCCC5)cc4n3c2=O)cc1	0
CC(CN1C(=O)c2nc3ccccc3n2CC1(C)C(=O)NC1CCCC1)c1ccccc1 (configuration not stated)	0
COC(=O)c1cc2n(n1)CC(C)(C(=O)NC1CCC(C)CC1)N(c1cccc(OC)c1)C2=O (configuration not stated)	0
O=C(CCc1nnc2n(Cc3ccccc3)c(=O)c3ccccc3n12)Nc1cccc(Cl)c1	0
COC(=O)c1ncn2c1C(=O)N(Cc1ccccc1Cl)C(C)(C(=O)NC1CCCCCC1)C2 (configuration not stated)	0
CC(C)=CCC(O)/C(C)=C/CO[C@@H]1O[C@H](CO)[C@@H](O)[C@H](O)[C@H]1O (some centres not stated)	+
COc1ccc(C(=O)N2CCN(c3cc(-c4cccs4)[nH]n3)CC2)cc1OC	0
COc1cc(C(=O)NC2CCN(C)CC2)ccc1Nc1ncc2c(n1)N(C1CCCC1)CC(F)(F)C(=O)N2C	+
CCC(C)C(=O)O[C@H]1[C@@H](O[C@H]2O[C@H](CO)[C@@H](O)[C@H](O)[C@H]2O)O[C@H](CO)[C@@H](O)[C@@H]1O (some centres not stated)	0
CC1=CC(=O)CC(C)(C)[C@H]1/C=C/C(CO)O[C@@H]1O[C@H](CO)[C@@H](O)[C@H](O)[C@H]1O (some centres not stated)	0
SMILES	Methyltransferases
COc1cc(N2CCC(N3CCN(C)CC3)CC2)ccc1Nc1ncc(Cl)c(Nc2ccccc2S(=O)(=O)C(C)C)n1	+
O=C(OC[C@@]1(O)CO[C@@H](O[C@H]2[C@H](Oc3ccc(O)cc3)O[C@H](CO)[C@@H](O)[C@@H]2O)[C@@H]1O)c1ccc(O)cc1	0
Nc1nc(NCCNc2ncc(-n3ccnc3)c(-c3ccc(Cl)cc3Cl)n2)ccc1[N+](=O)[O-]	+
COc1ccc2cc(CNc3ccc(C)cc3)c(=O)n(CC(=O)Nc3cccc(C(F)(F)F)c3)c2c1	+
CC(C)CCn1c(=O)c2ccc(C(=O)NCC(C)C)cc2n2c(=O)n(Cc3ccccc3F)nc12	0
CN(C)c1nc(NC2CCC(NC(=O)c3ccc(F)c(F)c3)CC2)nc2ccccc12 (configuration not stated)	+
N#Cc1ccc(COC[C@H]2O[C@@H](n3c(NCc4ccc(Cl)c(Cl)c4)nc4c(N)ncnc43)[C@H](O)[C@@H]2O)cc1	+
O=C(NCCCc1ccccc1)C1CN(C2CCCC2)C(=O)N1 (configuration not stated)	0
Cc1ccc(Nc2ccn3c(=O)n(CC(=O)Nc4ccc(F)c(F)c4)nc3n2)cc1	0
O=C(c1ccccc1Cl)N1CCCC(C(=O)N2CCC(c3ccccc3)CC2)C1 (configuration not stated)	0
COC(=O)[C@H](Cc1cccc(C(=N)N)c1)[C@@H](C)NC(=O)c1ccc(-c2cc[n+]([O-])cc2)cc1	+
CCCCCNc1nc2c(-c3ccc(F)cc3)nnn2c2ccccc12	0
O=C(c1csc(-c2cccs2)n1)N1CCC2(CCCO2)CC1	0
CC1(C(=O)NC2CCCCCC2)Cn2c(cc3sccc32)C(=O)N1Cc1ccccc1F (configuration not stated)	0
COc1ccc(Br)cc1CN1C(=O)c2cc3ccccc3n2CC1(C)C(=O)NCCCOC(C)C (configuration not stated)	0
CN(C(=O)Cn1nc2n(C)c(=O)c3ccc(C(=O)NC4CCCCC4)cc3n2c1=O)c1ccc(F)cc1	0
CC(C)NC(=O)c1ccc2c(=O)n(C3CC3)c3nn(CC(=O)Nc4cccc(Cl)c4)c(=O)n3c2c1	0
COC(=O)c1ccc2c(c1)C1C=CCC1C(c1ccc(Br)cc1)N2 (configuration not stated)	0
Fc1ccccc1CN1CCC[C@H]1c1nc(-c2ccnc(N3CCOCC3)c2)no1	0
CCCCNC(=O)c1ncn2c1C(=O)N(CCC)C(C)(C(=O)NCCC(C)C)C2 (configuration not stated)	0
Cn1c(=O)c2ccc(C(=O)NC3CCCCC3)cc2n2c(=O)n(CC(=O)Nc3ccccc3Cl)nc12	0
CC1(C(=O)NC2CCCCCC2)Cn2c(ccc2-c2ccccc2)C(=O)N1CCN1CCOCC1 (configuration not stated)	0
CCC(C)N1C(=O)c2ccc(-c3ccco3)n2CC1(C)C(=O)NC1CCCCCC1 (configuration not stated)	0
O=C(CCn1ccc2cc(S(=O)(=O)N3CCCCC3)ccc21)NCc1cccnc1	0
O=C(Nc1ccnc(NC(=O)C2CC2)c1)c1c(Cl)cccc1Cl	0
Cc1ccc(C2c3cccn3-c3sc4c(c3CN2C(=O)Nc2ccccc2)CCCC4)cc1 (configuration not stated)	0
CCCn1c(=O)c2cc(F)ccc2n2c(SCC(=O)Nc3cc(OC)cc(OC)c3)nnc12	0
